Assay outcomes: PubChem, National Center for Advancing Translational Sciences (NCATS)
ALOX12 inh: inhibitors of human 12S-lipoxygenase ALOX12; purified 12hLO, xylenol orange hydroperoxide absorbance; Potency, µM (titrated, usually from 108 µM), usual class: inhibitors; 1.1% of 580,000 active
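Hydroperoxide product was detected by ferrous iron/xylenol orange as the 573 to 405 nm absorbance ratio. Arachidonic acid at 40 uM (final) was turned over for 30 min at room temperature by 150 nM human 12hLO, pH 7.0 Hepes buffer, after 15 min compound preincubation.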
TrxR1 inh: blocks rat thioredoxin reductase 1; recombinant rTrxR1, NADPH fluorescence consumption, selenite substrate; Potency, µM (series often up to 114 µM), usual class: inhibitors; 1% of 390,000 active; further: nearly all actives have a fitted effect of over 65% in size
Target sequence (O89049 whole entry, looked up): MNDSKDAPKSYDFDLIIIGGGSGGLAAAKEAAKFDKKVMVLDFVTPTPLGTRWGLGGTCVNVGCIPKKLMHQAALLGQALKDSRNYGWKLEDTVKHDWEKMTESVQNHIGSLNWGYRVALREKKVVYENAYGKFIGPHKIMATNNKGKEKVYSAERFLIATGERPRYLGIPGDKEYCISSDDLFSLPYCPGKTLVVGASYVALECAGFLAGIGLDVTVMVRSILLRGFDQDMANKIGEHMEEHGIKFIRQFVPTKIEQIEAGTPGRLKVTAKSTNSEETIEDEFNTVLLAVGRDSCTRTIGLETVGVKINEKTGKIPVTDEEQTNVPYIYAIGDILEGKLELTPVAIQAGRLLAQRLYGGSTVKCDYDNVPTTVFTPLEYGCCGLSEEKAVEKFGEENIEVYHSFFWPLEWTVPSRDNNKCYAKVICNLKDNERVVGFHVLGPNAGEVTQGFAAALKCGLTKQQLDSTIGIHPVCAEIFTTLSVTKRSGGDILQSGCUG
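Rat TrxR1 (90 nM in the dispensed reagent) was pre-reduced with 400 uM NADPH for 5 min at room temperature, then incubated with compound for 15 min. After 400 uM selenite was added, NADPH fluorescence (Ex 340/Em 450 nm) was followed for 8 min.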
Apoferritin bind: candidate novel general anesthetic via apoferritin binding; Potency, µM (doses to about 77.5 µM), most hits filed as inhibitors; AID 485281; apoferritin/1-aminoanthracene competitive binding, fluorescence; 0.074% of 350,000 active; further: nearly all actives have a fitted effect of over 20% in size
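Read-out: endpoint 1-AMA fluorescence, excitation 380 nm and emission 535 nm, after compounds sit 10 min at room temperature with 10 uM horse-spleen apoferritin in 50% saturated 1-AMA/PBS. Values come from four-parameter Hill fits.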
GRP78 ERSR act: inducers of ER stress response in human glioma cells. Potency, µM, usual class: activators. U87-MG GRP78 promoter luciferase reporter, 16 h. AID 602332. 0.02% of 420,000 active; further: series mostly up to about 76 µM; nearly all actives have a fitted effect of over 35% in size
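ERSR induction read as luciferase luminescence (Bright-Glo, 10 min at room temperature) in stably transfected human U87-MG glioma cells exposed to compounds for 16 h, using GRP78 as sensor.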
mIDH1 inhibitor: inhibitors of human mutant IDH1 R132H; IDH1-R132H enzyme, NADPH consumption, diaphorase/resazurin fluorescence; O75874; 0.093% of 390,000 active; AID 602179; Potency, µM (doses to about 76.6 µM), most hits filed as inhibitors; further: nearly all actives have a fitted effect of over 65% in size
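IDH1-R132H (0.5 ug/mL dispensed) in pH 7.5 Tris buffer was preincubated 30 min with compound, then given a substrate mix of 0.016 mM NADPH and 2 mM alpha-KG for 80 min at room temperature; remaining NADPH was read by diaphorase/resazurin fluorescence.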
TrxR1 substrate: substrates of rat thioredoxin reductase 1; Potency, µM (doses to about 114 µM); purified TrxR1 substrate turnover, NADPH consumption readout; 0.01% of 390,000 active; AID 588456; further: nearly all actives have a fitted effect of over 50% in size
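Rat TrxR1, dispensed at 90 nM, was prereduced with 400 uM NADPH (final) for 5 min at ~22 deg C, then incubated with compound 15 min before 400 uM selenite. A first-read NADPH fluorescence drop versus no-compound background flagged substrates.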
IDH1 autofl: autofluorescence interference, mutant IDH1 hit counter-screen | inhibition of signal, % at 51.2 µM | 750 tested, under 10 active | AID 623980 | Resorufin detection reagent fluorescence interference, cell-free | shares compounds with mIDH1 inhibitor
WT IDH1 inh: selectivity of mutant IDH1 inhibitors: human wild-type IDH1 | AID 623995 | Potency, µM (doses to about 115 µM), actives largely listed as inhibitors | WT IDH1 enzyme, NADPH diaphorase/resazurin fluorescence | 9% of 750 active | shares compounds with mIDH1 inhibitor; further: nearly all actives have a fitted effect of over 55% in size
IDH1 R132H conf: mutant IDH1 (human) inhibition, confirmed; shares compounds with mIDH1 inhibitor; IDH1 R132H enzyme, NADPH diaphorase/resazurin fluorescence; Potency, µM (doses to about 76.6 µM), usual class: inhibitors; 83% of 750 active; AID 624002; further: nearly all actives have a fitted effect of over 50% in size
A number is an active result; – = inactive; ? = inconclusive; · = not tested or not shown; [ ] = remark or other dose. Sampled rows, rich in hits. Any-hit rate of the full collection: about 1.7%. The call rests on the fitted dose curve; in most records, active means well fitted curve in the direction sought with a large enough effect; inconclusive means small, poorly fitted or top-dose-only effect, or another doubt; inactive means no such curve, though single readings can be large; an effect the other way counts as inactive or inconclusive.

SMILES	ALOX12 inh	TrxR1 inh	Apoferritin bind	GRP78 ERSR act	mIDH1 inhibitor	TrxR1 substrate	IDH1 autofl	WT IDH1 inh	IDH1 R132H conf
O=S(=O)(c1ccc(NC(=S)NN=Cc2ccccc2O)cc1)N1CCCCC1	?	–[11.4 µM]	·	–	46µM	–[11.4 µM]	–	–	22µM
CN1C(=O)C2(CCN(C(=O)c3ccc(S(N)(=O)=O)cc3)CC2)c2ccccc21	–	·	·	·	·	·	·	·	·
Cc1ccc(C)c(S(=O)(=O)c2nnn3c2nc(Nc2ccc(F)c(Cl)c2)c2sccc23)c1	–	–	–	–	?	–	–	–	?
CCN(CC)Cc1ccccc1CNC(=O)c1c(C)[nH]c2ccccc12	–	·	·	·	·	·	·	·	·
CC(C)CCNC(=O)C(c1ccc(O)cc1)N(C(=O)C1COc2ccccc2O1)c1cccc(O)c1 (centres undefined)	?	–[11.4 µM]	–	–	?	–[11.4 µM]	–	–	?
CC[C@]12c3[nH]c4cc(-c5ccco5)ccc4c3CCN1C(=O)[C@@H](CC(=O)NC/C=C(\C)CCC=C(C)C)C[C@@H]2C(=O)N1CCN(C(=O)C2CC2)CC1	?	–	·	–	35µM	–	–	–	–
Cc1nc(Nc2nc(CSc3ccc(Cl)cc3)cc(=O)[nH]2)nc2c(C)cccc12	–	·	·	·	·	·	·	·	·
O=C1NC[C@H](Cc2ccccc2)N(C[C@H]2CCCN2C[C@H](Cc2ccccc2)N2C[C@H](Cc3ccccc3)N(CCc3ccccc3)C(=O)C2=O)C1=O	?	–	·	–	?	–	–	–	28µM
COc1ccc(C2=NCC(C)n3c2c2ccccc2[n+]3[O-])cc1 (centres undefined)	–	·	·	·	·	·	·	·	·
Cc1ccc(S(=O)(=O)c2nnn3c2nc(NC(C)c2ccccc2)c2sccc23)cc1 (centres undefined)	–	–	–	–	?	–	–	–	14µM
CCOC(=O)c1ccc(N2C(=O)c3n[nH]c(-c4cccs4)c3C2c2cccc(O)c2)cc1 (centres undefined)	–	–	?	–	?	–	–	–	16µM
CCn1nccc1C(=O)N1CCCCCC1c1nnc(-c2ccccc2)o1 (centres undefined)	–	·	·	·	·	·	·	·	·
CCc1ccc(-c2nc(CN3CCCC(C(=O)N4CCN(c5cc(Cl)ccc5C)CC4)C3)c(C)o2)cc1 (centres undefined)	?	–	–	–	?	–	·	·	·
CCOc1cccc(N(C(=O)C2COc3ccccc3O2)C(C(=O)NC2CCCCC2)c2ccc(O)cc2)c1 (centres undefined)	–	–	–	–	?	–	–	–	5.6µM
CN(C)c1nc(N)nc(CSc2ccccc2F)n1	–	·	·	·	·	·	·	·	·
CC(C)=CCC/C(C)=C/CNC(=O)C[C@H]1C[C@H](C(=O)N2CCCCC2)[C@@]2(C)c3[nH]c4cc(CCC(=O)N(C)C)ccc4c3CCN2C1=O	·	–	·	–	?	–	–	–	25µM
CCN1C(=NCCc2c[nH]c3ccccc23)N[C@@H](c2ccccc2)C(C(=O)OC)=C1C	·	·	–	·	·	·	·	·	·
CCCNC(=O)C(C)(C)Oc1nn(Cc2ccccc2)c2ccc(COC)cc12	–	·	·	·	·	·	·	·	·
COc1ccc(S(=O)(=O)N2CCN(Cc3ccccc3)CC2)cc1	–	–	–	–	–	–	·	·	·
CC1CCN(S(=O)(=O)c2ccc3nc(Nc4ccc(C#N)cc4)ccc3c2)CC1	?	–	–	–	–	–	·	·	·
CCCn1nc(C(=O)Nc2cc(S(=O)(=O)N(CC)CC)ccc2OC)c2ccccc2c1=O	–	·	·	·	·	·	·	·	·
